Screening results (PubChem BioAssay)
Pf growth 96h: P. falciparum growth inhibition at 96 hour, primary screen for plastid delayed-death inhibitors; P. falciparum luciferase reporter growth, 96 h; Potency, µM (titrated, usually from 28.7 µM), for inactives: at the top dose activity change, negative = inhibition, hits mostly inhibitors; 320,000 tested, 6.9% active; AID 504834
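Two parasite generations (96 h, 37 C, 5% CO2) of compound exposure in infected erythrocytes (0.05% parasitemia, 2% hematocrit). Luciferase-reporter P. falciparum; decreased luminescence indicates inhibited growth, aimed at apicoplast-acting delayed death.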
HCV inh: inhibitors of hepatitis C virus infection; Huh7.5.1 HCVcc-Cre infection, luciferase reporter, 44 h; Potency, µM (top dose mostly 41.8 µM), without a hit: at the top dose activity change, negative = inhibition, hits mostly inhibitors; 340,000 tested, 3.4% active
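Luciferase read-out (15 sec integration) after a 15 min room-temperature substrate step quantifies HCVcc-Cre infection. Cells, 1,000 per well, had compound added 4 h post-plating, then virus at ~0.5 moi, and were cultured 44 h.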
AmpC inh no detg: blocks E. coli AmpC beta-lactamase in detergent-free assay. P00811. AmpC nitrocefin hydrolysis, absorbance 480 nm, 0.0001% Triton. Potency, µM (series often up to 57.1 µM), without a hit: at the highest dose activity change, negative = inhibition, actives largely listed as inhibitors. 330,000 tested, 0.52% active. AID 485341;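 note: plate controls were no compound for no effect and no enzyme for full effect; nearly all actives have a fitted effect of over 20% in size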
Target sequence (P00811 whole entry, looked up): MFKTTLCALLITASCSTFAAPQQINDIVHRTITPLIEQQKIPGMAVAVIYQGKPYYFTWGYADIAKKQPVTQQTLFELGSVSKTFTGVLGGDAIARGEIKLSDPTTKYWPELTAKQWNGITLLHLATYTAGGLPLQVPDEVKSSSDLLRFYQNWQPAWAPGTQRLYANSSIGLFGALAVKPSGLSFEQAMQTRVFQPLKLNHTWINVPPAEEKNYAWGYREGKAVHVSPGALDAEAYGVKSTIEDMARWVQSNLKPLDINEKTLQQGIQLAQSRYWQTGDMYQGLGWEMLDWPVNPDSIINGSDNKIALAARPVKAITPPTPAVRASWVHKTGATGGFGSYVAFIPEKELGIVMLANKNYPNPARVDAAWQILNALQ
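AmpC (5.3 nM in the dispensed reagent) in 20 mM phosphate pH 7.0 with 0.01% (detergent screen) or 0.0001% Triton X-100 was preincubated with compounds for 15 min at room temperature. Nitrocefin was then added from an 800 uM solution, and hydrolysis was followed at 480 nm.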
AMA1 RON2 block: AMA1-RON2 (P. falciparum) interaction inhibition; 360,000 tested, 0.2% active; AID 720542; Potency, µM (top dose mostly 58.2 µM), for the others: top-dose activity change, negative = inhibition, actives largely listed as inhibitors; AlphaScreen AMA1-biotinylated RON2 peptide binding;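 note: 0% = vehicle wells and -100% = peptide control; nearly all actives have a fitted effect of over 45% in size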
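AMA1 (3D7) with his tag at 25 nM final met compounds first, then biotinylated RON2 peptide at 25 nM; detection used donor plus acceptor beads, 10 µg/mL apiece, read by AlphaScreen after 30 min at room temperature.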
AmpC inh detg: blocks E. coli AmpC beta-lactamase in detergent assay | P00811 | AmpC hydrolysis of nitrocefin, absorbance 480 nm, 0.01% Triton | Potency, µM (titrated, usually from 114 µM), without a hit: top-dose activity change, negative = inhibition, usual class: inhibitors | 370,000 tested, 0.041% active | AID 485294;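 note: 0% = no-compound wells and -100% = no-enzyme wells; nearly all actives have a fitted effect of over 25% in size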
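20 mM phosphate pH 7.0 + 0.01% (detergent screen) or 0.0001% Triton X-100; 5.3 nM AmpC reagent; cpd preinc 15 min RT; nitrocefin (800 uM stock) to start; A480 q20 s × 4 min; Activity was normalised to no-enzyme and no-compound control wells.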
Pf growth 48h: P. falciparum growth inhibition at 48 hours (one generation); Potency, µM (series often up to 28.7 µM), without a hit: at the top dose activity change, negative = inhibition, most hits filed as inhibitors; 310,000 tested, 5.9% active; AID 504832; P. falciparum luciferase growth in erythrocytes, 48 h
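First compound was added to culture medium, then infected red cells at 0.1% parasitemia and 2% hematocrit (final). After incubation at 37 C under 5% CO2, luciferase detection reagent was dispensed and light output recorded.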
Numbers without * were called inactive; ? = inconclusive; . = not tested or not shown; [ ] = another dose, or the depositor's remark. An excerpt weighted towards active compounds, which were near 11% of everything screened. Calls come from the whole dose curve; as a rule, active = well fitted curve in the direction sought with a large enough effect; inconclusive = small, poorly fitted or top-dose-only effect, or another doubt; inactive = no such curve, though single readings can be large; an effect the other way counts as inactive or inconclusive. Unless noted, % is set by controls: 0 for no effect and ±100 for the full control effect; potency is the fitted concentration of half-maximal effect.

SMILES | Pf growth 96h | HCV inh | AmpC inh no detg | AMA1 RON2 block | AmpC inh detg | Pf growth 48h
Cc1cc(C)cc(NC(=O)COc2ccc3c(C)c(Cc4ccccc4)c(=O)oc3c2)c1 | ? | 9% | ? | . | -4% | 8.3µM*
COc1ccc(C(CNC(=O)c2cc(S(=O)(=O)N3CCN(c4ccccc4)CC3)ccc2Cl)N(C)C)cc1 (stereo not drawn) | . | 16µM* | 199% | -3% | . | .
O=C(CSc1nc(-c2ccccc2Cl)ns1)Nc1ccc2c(c1)OCO2 | ? | ? | -16% | 1% | 0% | 1.2µM*
CCSc1nc(C2CC2)cc(-c2ccco2)c1C#N | . | ? | -46% | 11% | -7% | -10%
N/C(=N/OC(=O)c1cccc([N+](=O)[O-])c1)c1cccc([N+](=O)[O-])c1 | 24% | ? | -9% | -20% | 3% | 31%
O=C(NCCSCc1ccccc1)c1ccc(C2SCC(=O)N2Cc2ccccc2)cc1 (stereo not drawn) | 7.4µM* | ? | -6% | -4% | 0% | .
Cc1nc(SCC(=O)NCC2CCCO2)c2c3c(sc2n1)CCCC3 (stereo not drawn) | 8% | -28% | 122% | 99% | -13% | -10%
CC12CCC(=O)C=C1CCC1C2C(O)CC2(C)C(O)CCC12 (stereo not drawn) | . | 3% | . | 1% | . | .
CCN(c1ccccc1)S(=O)(=O)c1ccc(NC(=O)c2cc(=O)c3cc(C)ccc3o2)cc1 | . | . | . | . | 10% | .
CCOCCn1c(C)c(C(=O)OCC)c2cc(O)c3ccccc3c21 | 3.7µM* | -13% | ? | 4% | -8% | 2.3µM*
Cc1ccc(-n2c(=O)c3c(C)c(C)sc3n(CC(=O)NCc3ccccc3)c2=O)cc1C | . | . | . | . | 2% | .
S=c1sc2c(N3CCOCC3)ncnc2n1-c1ccccc1 | 15µM* | 0% | 12% | 5% | 1% | .
COc1ccc(-c2cn(-c3ccc(C)c(C)c3)c(=S)[nH]2)cc1OC | 2% | ? | 0% | 38% | 5% | 13µM*
CCNC(=S)N/N=C/c1sccc1C | ? | . | -30% | . | -11% | ?
CC(C)(C)CN1CCN(Cc2cccnc2)CC1CCO (stereo not drawn) | 10µM* | 12% | -7% | 6% | -13% | -13%
S=C(NCCc1ccccc1)NC1CCCCCC1 | 85% | 6% | -28% | 4% | 2% | 78%
O=C(NCCNC(=O)c1ccccc1F)c1ccccn1 | 22% | 11% | -11% | 8% | 0% | 44%
COC(=O)CN(C(=S)Nc1ccc(F)cc1)C1CC(=O)N(c2ccccc2)C1=O (stereo not drawn) | 7% | 18% | -4% | -11%[11.6 µM] | -9% | 10µM*
O=C(c1cccn1-c1nnc(N2CCCC2)s1)N1CCN(c2ccc(F)cc2)CC1 | . | . | . | . | -2% | .
COc1cc(-c2nc3cnccn3c2NC(C)(C)CC(C)(C)C)ccc1O | ? | ? | 2% | 1% | -1% | ?
O=C(c1c(F)cccc1F)N1CCCC(c2nc(-c3cccs3)no2)C1 (stereo not drawn) | 8.3µM* | -2% | 2% | 3% | 5% | 27%
OC(CN1CCN(C(c2ccccc2)c2ccccc2)CC1)c1ccccc1 (stereo not drawn) | ? | ? | 4% | -14% | 4% | 9.3µM*
CCOc1ccc(CCNC(=O)c2cc3c(=O)n(C)c4ccccc4c3n2C)cc1OCC | . | . | . | . | -3% | .
CCOC(=O)N1CCN(C(=O)CSc2nnc3[nH]c(=O)c(C)c(C)n23)CC1 | ? | 29% | -21% | 7% | -7% | 9.3µM*
COc1ccc(C(=O)CC(=O)C(=O)Nc2ccc(Cl)cc2)cc1 | 26% | 2% | -50% | 61% | -1% | .
SMILES | Pf growth 96h | HCV inh | AmpC inh no detg | AMA1 RON2 block | AmpC inh detg | Pf growth 48h
Cc1ccc(S(=O)(=O)N2CCN(C(=O)c3ccccc3OCc3c(C)noc3C)CC2)cc1 | ? | 0.56µM* | 137% | -3% | -3% | -29%
COC(=O)CSc1nnc2n(-c3ccccc3)c(=O)c3c4c(sc3n12)COC(C(C)C)C4 (stereo not drawn) | . | . | . | . | 2% | .
CC(C)C[C@@]12C(=O)N(c3cccc(F)c3)C(=O)N1[C@H](c1ccc(Br)cc1)[C@@H]1C(=O)N(C(C)(C)C)C(=O)[C@@H]12 | 5.2µM* | -2% | 10% | 0% | -12% | 13µM*
Cc1cccc(CNc2ncnc3[nH]ncc23)c1 | . | -24% | . | 18% | . | .
Cc1ccc(O)c(/C=N/NC(=O)C2=NNC(c3ccccc3)(c3ccccc3)C2)c1 | ? | 14% | -48% | . | -7% | 2.9µM*
O=C(NCC1CCCO1)c1ccc(/C=N/O)nc1 (stereo not drawn) | 15µM* | 5% | -6% | 43% | -3% | 0%
O=C(CSCc1ccccc1F)NCc1ccc(F)cc1 | ? | 5% | -23% | 0% | 0% | 60%
C/C(N)=C(/C#N)C(=O)COC(=O)c1cc(-c2ccc(Br)cc2)nc2ccccc12 | ? | 10µM* | 25% | -3% | -9% | 4%
CCOC(=O)c1noc2ncnc(N3CCC(C)CC3)c12 | . | . | . | . | 18% | .
Cc1c(NC(=O)C(C)OC(=O)c2ccc([N+](=O)[O-])s2)c(=O)n(-c2ccccc2)n1C (stereo not drawn) | 13µM* | -18% | -3%[11.4 µM] | 2% | ? | ?
O=C(CSc1nc(=O)[nH]c2c1CCCC2)NCc1ccccc1 | . | . | . | . | 3% | .
CCn1ccc2cc(S(=O)(=O)N3CCCN(C(=O)Nc4ccc(C)cc4)CC3)ccc21 | . | . | . | . | 15% | .
COc1ccccc1CN1CCC(CNS(=O)(=O)c2cc(-c3cc(C)no3)ccc2C)CC1 | -37% | ? | 76% | -4% | 4% | 4.7µM*
CCCn1c(=N)n(CC(=O)c2ccc(Cl)cc2)c2ccccc21 | ? | 13µM* | -16% | 3% | 5% | ?
CCOC(=O)c1cc(-c2ccc(C)cc2)n(CCC(=O)Nc2ccc(OC)c(OC)c2)c1C | . | . | . | . | 1% | .
Cc1cc(C)c2c(n1)SCC(=O)N2CC(=O)Nc1cccc(C)c1C | . | . | . | . | 18% | .
CS(=O)(=O)c1sc2nc(-c3cccs3)cc(-c3ccccc3)c2c1N | 73% | 8.9µM* | -59% | 3% | ? | ?
COc1ccc(CNS(=O)(=O)c2cc3c(cc2C)n(C)c(=O)c(=O)n3C)cc1 | . | . | . | . | 1% | .
CCc1c(-c2ccccc2)nc2ccccc2c1C(=O)NC(C)c1ccccc1 (stereo not drawn) | . | . | . | . | -7% | .
